# Experimental data from PubChem BioAssay AID652010 (The Scripps Research Institute Molecular Screening Center, 2013).
# Among all 370,000 compounds or so, about 4,100 (1.1%) were called active. What follows is part of a selection rich in actives, with near analogues and random picks from the rest. Unmarked numbers belong to inactive results.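 The calls were made as follows: active = inhibition above the mean over all tested compounds plus 3 SD (cut at about 3.6% in these data); inactive = the rest.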
# Assay: DAX1 (NR0B1) inhibitors on StAR promoter, primary screen, cell-based, luminescence, SF-1 (NR5A1), full-length DAX-1 (AID 652010);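 also: 0% = DAX-1 cells with DMSO and 100% = cells lacking DAX-1 with DMSO; higher inhibition means more luminescence from relief of DAX-1 repression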
# Conditions: HEK293T StAR-luciferase reporter, SF-1/DAX-1 repression relief; at 6.8 µM; hits give high values
row,SMILES,inhibition
1,COc1ccc(-n2c(SCC(=O)Nc3ccccc3-c3ccccc3)nnc2-c2cccnc2)cc1,-1.84%
2,O=C(C1CCCN1S(=O)(=O)c1ccccc1)N1CCc2ccccc2C1 (stereo not drawn),-0.56%
3,COc1ccccc1OCc1nc2ccccc2s1,4.19% (active)
4,O=C(CSc1nnc(-c2ccccn2)n1-c1ccccc1)Nc1ccc2cn[nH]c2c1,-1.05%
5,C=C(C)C1CC23C(=O)C4(C(=O)c5ccccc5)C[C@@]5(C)CCC(CC2C1(C)C)(C4=O)C35OC (stereo partly drawn),-0.55%
6,O=C(NN=Cc1ccccc1)c1ccccc1,3.83% (active)
7,Cc1ccc2cc(/C=N/Nc3ccc(C(=O)O)cc3)c(Cl)nc2c1,4.23% (active)
8,CCOC(=O)CNC(=O)CSc1ncccc1-c1nc2ccccc2[nH]1,0.2%
9,COc1ccc(-c2onc(C)c2-c2ccc3c(c2)OCCO3)c(O)c1,-0.75%
10,CC(CCN1CCC(C(O)(c2ccccc2)c2ccccc2)CC1)Oc1ccc([N+](=O)[O-])cc1Cl (stereo not drawn),-0.6%
11,C[C@H](O)[C@@H]1CN2CCc3ccc(-c4ccc5c(c4)OCO5)cc3[C@@H]2C[C@@H]1N(C)C(=O)C1CCCCC1,0.38%
12,Cc1ccccc1Nc1nc(N)nc(CSc2ccccc2)n1,6.39% (active)
13,COCCCNC(=O)C[C@H]1C[C@@]2(C(=O)OC)C(=C[C@H](C(C)(C)C)O[C@@H]2C)N(Cc2ccc(Cl)cc2Cl)C1=O,-0.02%
14,CCC(C)c1ccc(O)c(/C=N/O)c1 (stereo not drawn),0.8%
15,O=C(Nc1ccc2oc(-c3ccccc3F)nc2c1)c1ccco1,4.4% (active)
16,Cc1cc(C#N)c(SCC(N)=O)nc1-c1ccc(F)cc1,0.32%
17,Cc1cccc(NC(=O)C(C)N2C(=O)C3C4CC(C(Br)C4Br)C3C2=O)c1 (stereo not drawn),-0.17%
18,Cc1cc(=O)[nH]c(SCC(=O)Nc2ccc(Cl)cc2C)n1,0.86%
19,Cc1c(C=O)c2ccccc2n1CCOc1ccccc1,-1.1%
20,CC(C)Cc1cc(C(=O)NCCc2ccccc2)no1,4.87% (active)
21,COC(=O)[C@]12C[C@H](CC(=O)NCc3ccccc3)C(=O)N(CCC3=CCCCC3)C1=C[C@H](C(C)(C)C)O[C@@H]2C,-0.82%
22,Cc1cc(C(=O)NN=C/C=C/c2ccco2)n[nH]1,0.49%

row,SMILES,inhibition
1,C=CCN=C1NC(c2cccc(C(F)(F)F)c2)C(C(=O)OC)=C(C)N1C (stereo not drawn),-0.18%
2,O=C(COC(=O)c1ccc2ncsc2c1)Nc1ccc(Cl)cc1,-0.21%
3,CC(C)c1ccc(Nc2ncccc2C#N)cc1,5.5% (active)
4,COC(=O)[C@]12C[C@H](CC(=O)NCC34CC5CC(CC(C5)C3)C4)C(=O)N(Cc3ccc(Cl)cc3Cl)C1=C[C@H](COCc1ccccc1)O[C@@H]2C,-0.93%
5,CCCCSc1nnc(-c2ccc(NC(=O)CC)cc2)n1C,-0.29%
6,O=C(NCc1ccc(F)cc1)c1cc(C2CCCCN2C(=O)c2ccccn2)on1 (stereo not drawn),-1.23%
7,Cc1ccc(Cn2cc(CN3[C@@H](CC(C)C)COc4ccc(Cl)cc4S3(=O)=O)nn2)cc1,0.88%
8,O=C(O)c1cccc(N=NN2CCCCCC2)c1,6.35% (active)
9,CN1CCN(c2ccc(NC(=O)c3ccc4c(c3)OCCO4)cc2Cl)CC1,4.89% (active)
10,CC1CC(C)CN(CCCNC(=O)c2csc3c2CCCCC3)C1 (stereo not drawn),0.43%
11,O=C(c1cc(C2CCCCN2S(=O)(=O)c2ccccc2)on1)N1CCOCC1 (stereo not drawn),-1.39%
12,O=C(CSc1nnc(-c2ccccc2)n1Cc1ccco1)Nc1ccccc1-c1ccccc1,-1.32%
13,FC(F)(F)c1cccc(Cn2ccc3ccc(-c4ccc5ccn(Cc6ccccc6)c5c4)cc32)c1,-1.01%
14,Cc1ccc(Cc2c(-c3ccc(Cl)cc3)nc3c4ccccc4ccn23)cc1,-0.2%
15,O=S(=O)(Oc1ccccc1C(=S)N1CCOCC1)c1ccc(Cl)cc1,3.63% (active)
16,Cc1ccc(/C=N/NC(=O)c2sccc2OCc2ccc(F)cc2)cc1,-0.5%
17,COc1ccc(CN2CCCC(C(=O)c3ccc(Cl)cc3)C2)cc1Cn1cncn1 (stereo not drawn),0.63%
18,COc1ccc(-c2ccc(CN3C(C(C)C)C(=O)N(Cc4cn(CC5CCCCC5)nn4)CCS3(=O)=O)cc2)cn1 (stereo not drawn),-0.19%
19,COc1ccc(CN2C[C@H]3CON(C)[C@H]3C[C@H]2c2ccc(-c3cccc(F)c3)cc2)cc1,-0.47%
20,CN1C(=O)c2cc(NS(C)(=O)=O)ccc2OC[C@@H]2O[C@@H](CC(=O)NCc3ccc(-c4ccccc4)cc3)CC[C@H]21,-0.35%
21,C=CCn1c(SCC(N)=O)nnc1-c1ccccc1OC,-0.12%
22,COc1ccc(CNC(=O)c2cc(C(=O)C3CC3)c[nH]2)cc1,-2.24%

row,SMILES,inhibition
1,O=C(NCCc1ccccc1)Oc1ccc(Cl)cc1,0.42%
2,O=C(Nc1ccc(NC(=O)c2cccs2)cn1)c1ccco1,5.96% (active)
3,COC(=O)[C@@]12CCCCC=C1N(CCc1ccc(Cl)cc1)C(=O)[C@H]2CC(=O)NCc1ccc(OC)c(OC)c1,-1.83%
4,CCOc1ccccc1-c1cc(C(=O)N/N=C(\C)c2cccnc2)c2ccccc2n1,1.24%
5,CCOC(=O)C1=C(C)NC2=C(C(=O)CC(C)(C)C2)C1c1ccc2c(c1)OCO2 (stereo not drawn),-0.98%
6,CC[C@@H](CCC(=O)N(c1ccccc1)c1ccccc1)C1CC1,-1.2%
7,COc1ccc(/C=C/c2c(-c3cccc(C)c3)oc3ccc(-c4ccc5c(c4)OCO5)cc23)cc1,-0.02%
8,C=CCN1[C@@H](Cc2ccccc2)COc2cccc(N3CCSCC3)c2S1(=O)=O,0.68%
9,CC(C)c1cccc(-c2csc(C(O)c3ccccc3)n2)c1 (stereo not drawn),0.06%
10,COc1ccccc1CCC(=O)OCC(=O)N1CCN(S(=O)(=O)c2ccc(C)cc2C)CC1,4.53% (active)
11,COc1ccc(C2C(C(C)=O)=C(O)C(=O)N2c2nccs2)cc1 (stereo not drawn),0.43%
12,CCC(=O)Nc1ccc(C(=O)Nc2cc(C)on2)cc1,-0.34%
13,OC(c1ccccc1)c1nc(-c2cnc3ccccc3c2)cs1 (stereo not drawn),9.07% (active)
14,CC(C)N1CCCCC(NC(=O)c2ccc3ccccc3c2)C1=O (stereo not drawn),0.26%
15,O=C(CCS(=O)(=O)c1ccccc1)Nc1ccc(Cl)c(Cl)c1,-0.2%
16,CC[C@]12c3[nH]c4cc(CCC(=O)N(C)C)ccc4c3CCN1C(=O)[C@@H](CC(=O)NCCCn1ccnc1)C[C@@H]2C(=O)N1CCN(C(=O)C2CC2)CC1,-0.23%
17,CCOc1cccc(C(=O)Nc2cnn(Cc3ccccc3)c2)c1,-0.67%
18,COc1ccc(C(=O)NCC[N+](C)(C)C)cc1,4.67% (active)
19,COC(=O)C1CN(CCc2ccccc2)CCS(=O)(=O)N1Cc1ccc(F)cc1 (stereo not drawn),-0.43%
20,Cc1ccc2nc(-c3cccnc3)c(NC3CCCC3)n2c1,-0.53%
21,COC(=O)c1ccc2nc(-c3ccccc3)c(Cc3ccc(OC)cc3C)n2c1,3.05%
22,O=C(O)CC(Cc1ccccc1)C(=O)Nc1ccc([N+](=O)[O-])cc1 (stereo not drawn),-0.05%

row,SMILES,inhibition
1,Cc1nc(NC(=O)c2ccc3c(c2)OCCO3)ccc1Br,12.7% (active)
2,COc1ccc(C#CCNCc2ccc(OC)cc2OC)cc1,-1.39%
3,COc1ccccc1C(=O)NCCC(=O)NCC(c1ccco1)N1CCCCC1 (stereo not drawn),0.45%
4,COc1cc(OC)c(C(=O)N2CCCC2)cc1OC,-0.07%
5,O=C(CCCN1C(=O)C2C3C=CC(C3)C2C1=O)N1CCN(c2ccccc2)CC1 (stereo not drawn),-0.34%
6,Brc1ccc2nc(-c3ccccc3)c(Cc3ccccc3)n2c1,0.67%
7,Cc1cccc(NC(=O)C[C@H]2CC[C@H]3[C@@H](COc4ccc(NC(=O)Nc5ccccc5)cc4C(=O)N3C)O2)c1,0%
8,Cc1ccc(C2=CCN(C)C(=O)N2c2ccc(Cl)cc2)cc1,-0.53%
9,CN(C)CCN(C(=O)C1=COCCO1)c1nc2ccc(Cl)cc2s1,4.61% (active)
10,Cc1cc(C)cc(NC(=O)N2CCC(N(C)CCC(C)C)CC2)c1,1.03%
11,CCc1ccccc1NC(=O)CSc1nnc(-c2cccs2)o1,-1.18%
12,CCN(C(=O)[C@@H](C1CC1)[C@@H](O)c1ccc2ccccc2c1)c1ccccc1,-0.4%
13,COC(=O)C1CN(Cc2cn(Cc3ccc(F)cc3)nn2)CCS(=O)(=O)N1Cc1ccc(Cl)cc1 (stereo not drawn),-0.95%
14,Cc1sc2nc(SCC(=O)c3ccc(O)c(O)c3)n(Cc3ccco3)c(=O)c2c1C,-0.17%
15,CCOc1ccc(N2CC(C(=O)NCc3ccccn3)CC2=O)cc1 (stereo not drawn),-0.17%
16,CC(=NCC1CCCO1)c1c(O)[nH]c(=O)[nH]c1=O (stereo not drawn),1.34%
17,CCN(CC(=O)Nc1c(F)cccc1F)C(=O)c1cnc(C)cn1,4.81% (active)
18,Brc1ccc(COCCc2cn(Cc3ccccc3)c3ccccc23)cc1,1.27%
19,Cc1cc(=O)n(C)c(=O)n1CCCNc1ccccc1,0.36%
20,COC(=O)C1CN(CCc2ccccc2)CCS(=O)(=O)N1Cc1cccc(Cl)c1 (stereo not drawn),-1.7%
21,CCCOc1ccc(Oc2c(Cl)cnn(Cc3cccc4ccccc34)c2=O)cc1,0.1%
22,O=C(NC1CCC1)c1ccc(C#Cc2cccc(F)c2)c[n+]1[O-],-2.3%
